# Compounds without any hit were thinned out: in the full panel of roughly 83,000, 20% have a hit.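 Each cell line was grown in a 96-well plate and treated with one concentration of compound for 48 hours. Values below 10 were considered active.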 Unmarked numbers belong to inactive results. Activity calls are given as the source filed them.
# Key:
# Assay in all cases: NCI-60 one-dose screen, 48 h (100 = growth as untreated, 0 = no growth, -100 = all killed)
# Settings in all cases: 10 µM unless noted
# SK-MEL-2 melanoma = system: SK-MEL-2 melanoma
# EKVX NSCLC = system: EKVX NSCLC
# SN12C renal = system: SN12C renal
# UO-31 renal = system: UO-31 renal
# TK-10 renal = system: TK-10 renal
# ACHN renal = system: ACHN renal
# CAKI-1 renal = system: CAKI-1 renal
# A498 renal = system: A498 renal
# CCRF-CEM leukemia = system: CCRF-CEM leukemia
# MOLT-4 leukemia = system: MOLT-4 leukemia
# SR leukemia = system: SR leukemia
# RPMI-8226 leukemia = system: RPMI-8226 leukemia
# OVCAR-8 ovarian = system: OVCAR-8 ovarian
# OVCAR-5 ovarian = system: OVCAR-5 ovarian
# OVCAR-4 ovarian = system: OVCAR-4 ovarian
# SK-OV-3 ovarian = system: SK-OV-3 ovarian
# IGROV1 ovarian = system: IGROV1 ovarian
# OVCAR-3 ovarian = system: OVCAR-3 ovarian
# HS 578T breast = system: HS 578T breast
# NCI/ADR-RES ovarian = system: NCI/ADR-RES ovarian
Structure (SMILES),growth (SK-MEL-2 melanoma),growth (EKVX NSCLC),growth (SN12C renal),growth (UO-31 renal),growth (TK-10 renal),growth (ACHN renal),growth (CAKI-1 renal),growth (A498 renal),growth (CCRF-CEM leukemia),growth (MOLT-4 leukemia),growth (SR leukemia),growth (RPMI-8226 leukemia),growth (OVCAR-8 ovarian),growth (OVCAR-5 ovarian),growth (OVCAR-4 ovarian),growth (SK-OV-3 ovarian),growth (IGROV1 ovarian),growth (OVCAR-3 ovarian),growth (HS 578T breast),growth (NCI/ADR-RES ovarian)
S=c1c2ccccc2nc2n1CCc1c-2[nH]c2ccccc12,72.9%,50.6%,60.9%,56.8%,69%,42.4%,36.6%,112%,96.2%,74.1%,67.7%,89.5%,28.6%,86.8%,50.3%,42.2%,48.2%,67.2%,8.23% (active),49.6%
Cc1ccc2c(c1)nc(-c1ccccc1)n2CC(=O)N=Nc1c(O)[nH]c2ccc(Br)cc12,-40.5% (active),-77.2% (active),-72.3% (active),-90% (active),-10% (active),-99.9% (active),-65.4% (active),-37.2% (active),23.8%,-42.1% (active),0.421% (active),-1.7% (active),-67.2% (active),-20.2% (active),-49.3% (active),-32% (active),-78% (active),-75.2% (active),-5.01% (active),-69.6% (active)
O=c1oc2ccc(Br)cc2cc1C1=CSc2nc3sc4c(c3c(=O)n2N=C1)CCCC4,98.6%,97%,103%,69.8%,175%,99.4%,96.2%,177%,84.4%,93.2%,86.6%,101%,99.9%,102%,86.1%,80.3%,90.8%,115%,93.1%,106%
O=C(CCN1C(=O)/C(=C/c2ccc(F)cc2)SC1=S)N1CCOCC1,65.9%,87.2%,53%,51.1%,85.6%,63.6%,88.4%,72.5%,66.6%,84%,35%,52.2%,80.9%,79.1%,55.5%,91.5%,85.6%,78.7%,89%,78.2%
Cc1ccc([C@H]2C(C(=O)c3ccc(Cl)cc3)C3(N[C@@H]2c2ccccc2)C(=O)Nc2ccc(Cl)cc23)cc1 (stereo not given in full),49.9%,59.8%,-1.19% (active),31.2%,65.7%,38.7%,39.1%,94%,66.3%,3.24% (active),-3.12% (active),32.4%,59.3%,67.5%,57.4%,67.4%,50.9%,45.8%,74.4%,54.6%
CC(=O)c1cccc(NC(=O)CCC(=O)NS(=O)(=O)c2ccc(C)cc2)c1,115%,99.5%,111%,92.5%,103%,105%,101%,137%,99%,107%,99.3%,99.8%,106%,110%,118%,99.6%,115%,128%,111%,112%
CCOC(=O)COc1c(OC)c(OC)cc2oc(-c3cccc(C(=O)Nc4ccc(Cl)cc4)c3)cc(=O)c12,71.3%,62.5%,58.3%,28.1%,87.7%,73.1%,48.4%,82.7%,31.1%,19.8%,18.4%,38.5%,52%,81.4%,68.8%,75.4%,54.4%,23.3%,49.6%,36.5%
CC12CC[C@@H]3[C@]4(C)COC(c5c(F)cccc5F)O[C@@H]4CC[C@@]3(C)[C@@H]1CC(C1=CCOC1=O)O2 (stereo not given in full),81.2%,70.3%,66.6%,76.4%,93.5%,35%,87.2%,106%,74.8%,52.6%,55.6%,40.4%,59.8%,85.6%,70.1%,77.2%,79.1%,88.1%,81.2%,59%
COc1ccc2[nH]cc(-c3cc(N)n4nc(-c5cn(C)c6ccccc56)cc4n3)c2c1,-96% (active),-82.8% (active),-73.2% (active),-93.7% (active),-95.3% (active),-100% (active),-96% (active),-80.6% (active),-39.3% (active),-41.4% (active),9.5% (active),-18% (active),-95.6% (active),-85.9% (active),-58.3% (active),-84% (active),-64.2% (active),-43% (active),-7.76% (active),-45.3% (active)
C=C1CC[C@@H]2[C@]3(C)COC(c4ccco4)O[C@@H]3CC[C@@]2(C)[C@@H]1C/C=C1/C(=O)OCC1OC(C)=O (stereo not given in full),59.5%,89.3%,3.28% (active),35.4%,111%,33.9%,36.1%,129%,-19.8% (active),2.43% (active),-21% (active),-30.9% (active),-8.73% (active),35.8%,48.2%,105%,9.51% (active),-28.9% (active),66.8%,8.21% (active)
CCCSc1nc(Nc2ccc(S(N)(=O)=O)cc2)c(C#N)c(-c2ccc(Cl)cc2)n1,67.9%,50.6%,-16.2% (active),-68.6% (active),-16.4% (active),-66.8% (active),-54.5% (active),-41.8% (active),81.4%,50.4%,18.5%,11.2%,15.2%,61.1%,7.47% (active),-32.6% (active),43%,31.7%,12.5%,26.8%
COc1ccccc1C(=O)NN1C(=O)/C(=C/C2=Cc3ccccc3OC2)SC1=S,109%,105%,104%,74%,124%,103%,45.5%,134%,93.7%,100%,92.1%,88.6%,99.9%,109%,102%,94.5%,107%,107%,111%,107%
CCN(CC)c1ccc(/C=N/Nc2nc(-c3ccc(C)cc3)cs2)c(O)c1,79.7%,79.2%,99.7%,83.2%,86.9%,96.3%,78%,105%,88.2%,80%,92.9%,74.3%,86.8%,93.2%,89.7%,108%,96.3%,92.1%,108%,92.5%
COc1ccc(C2=NN(C(C)=O)C(c3ccc(OCc4ccc(Cl)cc4)c(OC)c3)C2)cc1OC (stereo not given),44.1%,46.3%,43.2%,22.4%,44.1%,42.9%,47.2%,64.9%,50.1%,20.5%,52.4%,37%,43.5%,79.8%,29.4%,84.9%,49%,41.4%,56.3%,56.1%
COc1ccc(-c2ccc(SCC(=O)Nc3ccc(S(N)(=O)=O)cc3Br)nn2)cc1,68.9%,78%,88.4%,88.3%,116%,86.7%,63.1%,89.8%,98.7%,93.7%,92.7%,85.8%,48.7%,99.6%,38%,62.3%,105%,98.3%,44.8%,95.3%
C=C1CCC2C3(C)COC(c4ccc(F)cc4)OC3CCC2(C)C1C/C=C1/C(=O)OCC1O (stereo not given),-63.2% (active),5.53% (active),-11.3% (active),-90.6% (active),-35.8% (active),-97.6% (active),-5.17% (active),89.6%,11.4%,8.65% (active),7.55% (active),6.7% (active),-61.5% (active),-6.07% (active),0.389% (active),40.5%,-26.3% (active),-82% (active),-5.65% (active),-22.4% (active)

# — PubChem BioAssay (NCI)
